Bioassay records: PubChem BioAssay, several laboratories
The list is not random: actives were taken first. Their share in the collection is about 3.1%.
HSF1 inhib: HSF1 inhibition; NIH3T3-HGL HSE-luciferase, MG132-induced, luminescence 8 h; active compounds read low; AID 2098; actives 0.77% (n = 300,000); activity change, negative = inhibition, % at 7.5 µM (by protocol);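 active = more than half of replicate wells show activity change below -50%, luminescence cut by over half; inconclusive = some wells, but at most half, below -50%; inactive = no replicate well below -50%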;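 note: luciferase reports HSF-1 transcriptional activity via heat shock element; 0% = median of DMSO wells and -100% = zero luminescence signal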
HSF-1 act: increases HSF-1 driven luciferase reporter signal | actives 1.7% (n = 300,000) | AID 504408 | NIH3T3-HGL HSF-1 luciferase reporter, MG132, 8 h; 100% = twice DMSO control signal | activation, % at 9 µM;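 active = mean replicate activation of at least 50% with a set share of replicates each reaching 50%; inconclusive = only one of those two conditions met; inactive = mean below 50% and too few replicates reaching it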;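 note: 0% = median of the neutral control wells and 100% = twice that signal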
HIF act: HIF pathway transcriptional activation | activation, % at 7.5 µM (by protocol) | actives 0.32% (n = 300,000) | U2OS HRE-luciferase reporter, luminescence; normalized: DMSO 0%, desferrioxamine 100%;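 active = mean activation of at least 10% of the iron chelator positive control signal, with at least half of replicates also reaching 10%; inconclusive = mean and replicate majority disagree about reaching 10%; inactive = mean and most replicates under 10%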
ARNT TACC3 PPI: ARNT/TACC3 interaction disruption | Q9Y6A5 | AlphaScreen His-ARNT PAS-B/GST-TACC3 binding, luminescence; TACC3 fragment carries E629A point mutation | inhibition, % at 9.99 µM | actives 0.66% (n = 390,000) | AID 623870;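 active = mean inhibition of replicates at least 50% and at least half of replicates each reaching 50%; inconclusive = half or more replicates reach 50% but mean below 50%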;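 note: 0% = complete ARNT plus TACC3 wells and 100% = ARNT alone without TACC3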
HSP90 inh: blocks HSP90-mediated luciferase refolding in reticulocyte lysate; Rabbit reticulocyte lysate, luciferase refolding luminescence, 3 h; inhibition, % at 5.6 µM; actives 0.91% (n = 290,000); AID 1789;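 active = inhibition above the screen-wide mean plus 3 SD, computed separately per campaign, cut at about 16% in these data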;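 note: 0% = DMSO wells and 100% = 60 µM geldanamycin wells; inhibitors lower the luminescence because luciferase stays unfolded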
* hit, by the source's call; ? = inconclusive; . = no result given.

SMILES | HSF1 inhib | HSF-1 act | HIF act | ARNT TACC3 PPI | HSP90 inh
S=C(NCCSCc1ccc(Cl)c(Cl)c1)Nc1ccccc1 | 59 | 101* | 0 | -18 | 4
COC(=O)Cc1ccc2sc(-c3ccccc3)nc2c1 | 30 | 61* | 1 | -11 | -3
O=C(Nc1ccccc1O)c1csc2c1CCCC2 | 39 | 93* | 3 | -3 | -2
O=[N+]([O-])c1ccc(-c2cn(-c3ccccc3F)c(=S)[nH]2)cc1 | 36 | 60* | 2 | . | 3
NC(=O)CC(NC(=O)c1ccc(Br)cc1)c1ccc(N2CCCCCC2)c([N+](=O)[O-])c1 (stereo not given) | 46 | 74* | 0 | 3 | 1
O=C(C[C@@H]1C[C@@H]2c3cc(NC(=O)C4CCOCC4)ccc3O[C@@H]2[C@@H](CO)O1)NCc1cccnc1 | . | . | . | -8 | .
Cc1cccc(S(=O)(=O)N2[C@@H]3Cn4c(cccc4=O)[C@H]2[C@@H](C(=O)NC2CCC2)[C@@H]3CO)c1 | . | . | . | -2 | .
Cc1[nH]nc(-c2ccc(O)c(C)c2O)c1-c1cnn(-c2ccccc2)c1 | 29 | 67* | 0 | 3 | -2
Cc1nnc(-c2ccccc2)nc1N1CCOCC1 | 6 | -6 | 0 | 1 | 0
COCCCNC(=S)N/N=C/c1ccccc1O | . | . | . | 64* | -2
O=C(Nc1ccc2c(c1)[C@@H]1C[C@H](CC(=O)N3CCc4ccccc4C3)O[C@H](CO)[C@@H]1O2)c1ccc2c(c1)OCO2 | . | . | . | 48* | .
C[C@H]1CN([C@@H](C)CO)C(=O)Cc2cc(NC(=O)CCCN(C)C)ccc2O[C@@H]1CN(C)C(=O)NC1CCCCC1 | . | . | . | 5 | .
CCC(C)Sc1cc(C)c(C#N)c2nc3ccccc3n12 (stereo not given) | -6 | 13 | 0 | -3 | -3
O=C(N/N=C/C(Br)=C/c1ccccc1)c1cc(-c2ccco2)[nH]n1 | 125 | 130* | 6 | 11 | 1
Cc1cccc2c1-c1sc(C(=O)N3CCCCC3)cc1CO2 | 32 | 42 | 4 | 5 | -4
O=C(C[C@@H]1C=C[C@H](NC(=O)C2CC2)[C@H](CO)O1)Nc1nccs1 | . | . | . | -3 | .
CCNC(=O)C[C@@H]1CC[C@@H]2[C@H](COC[C@@H](O)CN2Cc2ccc(Cl)c(Cl)c2)O1 | . | . | . | 3 | .
O=C(N/N=C/c1cc([N+](=O)[O-])ccc1O)c1cc(-c2ccccc2)nc2ccccc12 | -9 | -13 | 20* | 1 | 4
COc1ccccc1C(=O)NCCCNC(=O)c1ccccn1 | 31 | 79* | 0 | . | 3
Cc1nc2c3cc(Cl)ccc3n(CCN3CCCCC3)c2s1 | 17 | 60* | 1 | 6 | 3
CC(=O)N(NC(=O)c1ccccc1Cl)C1CC(=O)N(c2ccc(C)cc2)C1=O (stereo not given) | 3 | -9 | 0 | 47* | -2
COc1ccc(NC(=O)Nc2ccc3c(c2)[C@@H]2C[C@H](CC(=O)N(C)C)O[C@@H](CO)[C@@H]2O3)cc1 | . | . | . | 4 | .
CNc1nc(C)c([N+](=O)[O-])c(Nc2ccc(OC)cc2)n1 | 2 | 6 | -1 | 3 | 5
COC(=O)c1cc(COc2ccc3c4c(c(=O)oc3c2)CCCC4)c(C)o1 | -4 | 1 | 1 | 9 | 2
O=C(Cn1ncc(Cl)c(Cl)c1=O)N1CCN(S(=O)(=O)c2ccc3ccccc3c2)CC1 | 61 | 76* | -3 | 3 | -1
SMILES | HSF1 inhib | HSF-1 act | HIF act | ARNT TACC3 PPI | HSP90 inh
Nc1ncnc2c(C3OC(CO)C(O)C3O)c[nH]c12 (stereo not given) | 91* | 91* | . | 9 | .
C[C@H](CO)N1C[C@H](C)[C@H](CN(C)C(=O)Nc2ccccc2)Oc2ccc(NC(=O)CCCCCC(=O)Nc3ccccc3N)cc2CC1=O | . | . | . | 9 | .
COCCCNC(=O)CC(NS(=O)(=O)c1ccc(C)cc1)c1ccc(OC)cc1 (stereo not given) | -77* | -80 | 0 | -17 | -2
Cc1cc(NC(=O)CSc2c3c(nc4ccccc24)CCC3)no1 | 57 | 72* | 0 | 24 | -1
COc1ccc(-c2nn(-c3ccccc3)cc2/C=N/N2C(=O)CSC2=S)cc1 | 38 | 76* | 3 | 18 | 0
CCc1ccccc1N(CC(=O)NCc1ccco1)C(=O)CCC(=O)Nc1ccccn1 | -70* | -77 | 0 | . | -2
C[C@@H]1CCCCO[C@@H](CN(C)S(=O)(=O)c2ccccc2)[C@H](C)CN([C@@H](C)CO)C(=O)c2cc(NC(=O)c3ccncc3)ccc2O1 | . | . | . | -5 | .
Cc1ccccc1C(=O)NC(=S)Nc1sc2c(c1C#N)CCC(C)C2 (stereo not given) | 5 | 12 | 1 | 2 | 0
CC(C)c1onc(C(=O)Nc2sc3c(c2C#N)CCC3)c1[N+](=O)[O-] | 3 | 36 | 191* | . | 1
Cc1ccc(S(=O)(=O)N(C)C[C@@H]2Oc3cc(Br)ccc3S(=O)(=O)N([C@H](C)CO)C[C@@H]2C)cc1 | . | . | . | 5 | .
COc1ccc2c(COC(=O)c3n[nH]c4ccccc34)cc(=O)oc2c1 | 49 | 63* | 3 | -1 | 0
Cc1ccc(OCc2cc(C(=O)N3CCN(C)C[C@@H]3c3ccccc3)no2)cc1C | 27 | 56* | 5 | -6 | -2
CN(CC(=O)NCc1cccnc1)S(=O)(=O)c1ccc2c(c1)c(=O)n(C)c(=O)n2C | -86* | -89 | 0 | -8 | -1
COc1ccc(CNC(=O)C[C@H]2C=C[C@H](NC(=O)CN(C)C)[C@@H](CO)O2)cc1 | . | . | . | 3 | .
Cc1ccc(NC(=O)COC(=O)/C=C/c2ccc(Br)o2)cc1S(=O)(=O)N(C)C | 56 | 81* | -1 | -3 | -1
CC(=O)NCCn1ccc2ccccc21 | 22 | 60* | 0 | -2 | 0
COc1ccc(C(=O)/C=C/c2ccc(N3CCCCC3)c([N+](=O)[O-])c2)cc1 | 15 | 25 | 3 | 4 | 0
C[C@H]1CN([C@@H](C)CO)S(=O)(=O)c2ccc(/C=C/c3ccccc3)cc2O[C@@H]1CN(C)C(=O)NC1CCCC1 | . | . | . | 4 | .
CC(C)C#Cc1ccc2c(c1)O[C@@H](CN(C)C(=O)Cc1ccccn1)[C@@H](C)CN([C@H](C)CO)S2(=O)=O | . | . | . | -4 | .
CC(=O)O[C@]1(C(C)=O)CC[C@H]2[C@@H]3C=C(C)C4=CC(=O)CC[C@@H]4[C@H]3CC[C@@]21C | . | . | . | 4 | .
CC(=O)N(Cc1c(C)nn(-c2ccccc2)c1Cl)c1ccc(Cl)cc1 | 6 | 6 | 0 | -7 | 1
C/C(CC(=O)Nc1ccc2c(c1)OCO2)=N\NC(=O)c1ccc(N)cc1 | 6 | 25 | 0 | 6 | -2
CCCOC1CCCN(C(=O)CCc2nnc(CCCCc3ccccc3)o2)C1 (stereo not given) | 27 | 56* | 0 | 2 | -3
CC1=NNC(=O)C1C(c1ccccc1)C1C(=O)NN=C1C (stereo not given) | 84 | 128* | 0 | . | -2
C[C@@H]1CCCCO[C@@H](CN(C)CC2CCCCC2)[C@@H](C)CN([C@@H](C)CO)C(=O)c2cc(NC(=O)NC3CCCCC3)ccc2O1 | . | . | . | -6 | .
